Measurements as given in the supplement of paper PMC10849652.
The full data set covers some 7,900 targets. This sample favours those with a hit. About 0.6% of all pairs of compound and target were hits.

What follows are targets tested with Cc1cn(-c2cc(NC(=O)c3ccc(C)c(Nc4nccc(-c5cccnc5)n4)c3)cc(C(F)(F)F)c2)cn1 [nilotinib] (assay: log2 fold change, soluble protein after heating vs DMSO (PISA); higher = thermal stabilisation; K562 cells, 10 uM, 30 min; active = over 0.2 and 3.5 SD of the protein, either way, in both replicates (recomputed)).
In short: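 K562 cells (2×10^6 cells/mL) were treated with 10 μM compound for 30 min, and aliquots were heated for 3 min over 48°C-58°C. Pooled aliquots were extracted in PBS with 0.5% NP-40 at 4°C, and the supernatant after 21,000xg for 90 min was measured by TMTpro 16plex LC-MS/MS with channel sums equalised. Reported thermal stability, relative to control samples and from duplicates, is a log2 fold change.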

UniProt Q14157, sequence (Q14157 whole entry, looked up): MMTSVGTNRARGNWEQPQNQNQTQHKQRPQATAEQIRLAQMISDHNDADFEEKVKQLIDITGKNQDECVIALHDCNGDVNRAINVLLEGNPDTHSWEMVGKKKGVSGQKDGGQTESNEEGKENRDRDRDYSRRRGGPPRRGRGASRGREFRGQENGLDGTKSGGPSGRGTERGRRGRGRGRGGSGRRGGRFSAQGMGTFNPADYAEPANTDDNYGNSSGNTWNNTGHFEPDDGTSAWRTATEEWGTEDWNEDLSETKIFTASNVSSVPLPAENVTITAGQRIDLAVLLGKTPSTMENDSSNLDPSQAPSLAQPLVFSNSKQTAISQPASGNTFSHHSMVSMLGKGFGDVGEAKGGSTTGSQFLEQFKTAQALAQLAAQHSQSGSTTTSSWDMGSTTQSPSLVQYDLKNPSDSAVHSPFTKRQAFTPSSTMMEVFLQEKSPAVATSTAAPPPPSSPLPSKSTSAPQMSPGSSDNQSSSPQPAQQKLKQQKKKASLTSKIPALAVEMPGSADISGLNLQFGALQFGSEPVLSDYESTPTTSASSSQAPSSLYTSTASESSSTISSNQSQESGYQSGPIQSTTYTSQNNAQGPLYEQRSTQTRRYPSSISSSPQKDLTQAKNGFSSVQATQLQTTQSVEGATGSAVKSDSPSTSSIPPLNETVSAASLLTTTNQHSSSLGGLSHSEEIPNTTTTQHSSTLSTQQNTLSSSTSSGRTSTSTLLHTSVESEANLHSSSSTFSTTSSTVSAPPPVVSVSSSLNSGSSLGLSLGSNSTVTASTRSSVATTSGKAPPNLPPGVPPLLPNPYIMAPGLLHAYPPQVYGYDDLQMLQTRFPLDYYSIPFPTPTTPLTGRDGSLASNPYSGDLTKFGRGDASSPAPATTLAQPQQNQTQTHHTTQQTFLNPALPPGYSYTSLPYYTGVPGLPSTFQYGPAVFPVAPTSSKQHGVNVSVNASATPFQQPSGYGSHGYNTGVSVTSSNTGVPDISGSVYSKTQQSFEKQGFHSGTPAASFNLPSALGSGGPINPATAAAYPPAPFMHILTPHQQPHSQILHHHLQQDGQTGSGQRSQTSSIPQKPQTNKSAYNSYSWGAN
UniProt Q14139, sequence (Q14139 whole entry, looked up): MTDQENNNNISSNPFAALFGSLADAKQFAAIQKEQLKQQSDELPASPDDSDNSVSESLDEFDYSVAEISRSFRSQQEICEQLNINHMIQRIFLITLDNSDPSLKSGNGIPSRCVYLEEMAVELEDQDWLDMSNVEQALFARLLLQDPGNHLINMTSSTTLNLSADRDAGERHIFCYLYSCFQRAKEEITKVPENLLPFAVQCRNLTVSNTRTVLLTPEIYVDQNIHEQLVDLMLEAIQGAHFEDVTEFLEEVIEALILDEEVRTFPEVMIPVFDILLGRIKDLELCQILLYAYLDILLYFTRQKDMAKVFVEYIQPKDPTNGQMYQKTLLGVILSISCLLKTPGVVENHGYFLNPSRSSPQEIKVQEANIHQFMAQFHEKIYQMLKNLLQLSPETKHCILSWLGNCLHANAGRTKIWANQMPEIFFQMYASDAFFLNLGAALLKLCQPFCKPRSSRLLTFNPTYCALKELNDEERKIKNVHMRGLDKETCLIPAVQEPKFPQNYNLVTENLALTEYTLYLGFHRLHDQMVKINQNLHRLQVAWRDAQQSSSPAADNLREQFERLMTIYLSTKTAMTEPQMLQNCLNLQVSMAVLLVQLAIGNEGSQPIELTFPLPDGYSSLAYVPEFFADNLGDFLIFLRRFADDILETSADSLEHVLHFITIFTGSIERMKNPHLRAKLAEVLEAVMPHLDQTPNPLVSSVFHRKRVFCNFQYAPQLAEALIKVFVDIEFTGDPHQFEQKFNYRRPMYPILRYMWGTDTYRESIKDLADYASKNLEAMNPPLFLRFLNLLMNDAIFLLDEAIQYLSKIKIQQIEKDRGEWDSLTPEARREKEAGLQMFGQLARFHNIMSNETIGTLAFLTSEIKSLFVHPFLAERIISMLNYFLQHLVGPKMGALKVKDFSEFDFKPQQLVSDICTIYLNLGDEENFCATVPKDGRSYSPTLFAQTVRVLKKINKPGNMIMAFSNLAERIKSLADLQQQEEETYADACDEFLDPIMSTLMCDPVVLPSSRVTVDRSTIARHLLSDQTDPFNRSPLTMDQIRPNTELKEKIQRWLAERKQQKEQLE
UniProt Q92973, sequence (Q92973 whole entry, looked up): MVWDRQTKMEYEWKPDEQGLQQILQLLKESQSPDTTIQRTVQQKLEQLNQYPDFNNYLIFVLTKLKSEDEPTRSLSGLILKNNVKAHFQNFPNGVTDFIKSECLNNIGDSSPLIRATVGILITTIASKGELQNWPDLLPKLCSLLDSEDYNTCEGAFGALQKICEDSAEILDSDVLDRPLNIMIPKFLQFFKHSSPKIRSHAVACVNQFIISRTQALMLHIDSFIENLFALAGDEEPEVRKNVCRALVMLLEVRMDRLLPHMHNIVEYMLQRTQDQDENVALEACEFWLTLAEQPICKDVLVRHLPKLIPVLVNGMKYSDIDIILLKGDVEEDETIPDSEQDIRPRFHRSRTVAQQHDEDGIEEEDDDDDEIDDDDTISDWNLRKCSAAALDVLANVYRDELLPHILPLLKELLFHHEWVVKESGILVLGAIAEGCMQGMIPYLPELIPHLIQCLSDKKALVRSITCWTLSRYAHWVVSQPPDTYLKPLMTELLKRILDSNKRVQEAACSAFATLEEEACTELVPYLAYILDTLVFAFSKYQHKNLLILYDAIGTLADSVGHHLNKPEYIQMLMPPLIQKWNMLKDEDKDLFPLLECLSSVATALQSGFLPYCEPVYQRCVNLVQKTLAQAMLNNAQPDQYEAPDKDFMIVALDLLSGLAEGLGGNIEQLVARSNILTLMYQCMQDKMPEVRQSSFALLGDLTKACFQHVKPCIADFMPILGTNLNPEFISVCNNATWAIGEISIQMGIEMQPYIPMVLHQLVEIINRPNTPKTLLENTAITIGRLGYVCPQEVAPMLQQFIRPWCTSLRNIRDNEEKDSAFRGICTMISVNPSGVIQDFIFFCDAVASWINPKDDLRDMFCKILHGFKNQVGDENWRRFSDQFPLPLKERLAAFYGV
UniProt Q8N1B4, sequence (Q8N1B4 whole entry, looked up): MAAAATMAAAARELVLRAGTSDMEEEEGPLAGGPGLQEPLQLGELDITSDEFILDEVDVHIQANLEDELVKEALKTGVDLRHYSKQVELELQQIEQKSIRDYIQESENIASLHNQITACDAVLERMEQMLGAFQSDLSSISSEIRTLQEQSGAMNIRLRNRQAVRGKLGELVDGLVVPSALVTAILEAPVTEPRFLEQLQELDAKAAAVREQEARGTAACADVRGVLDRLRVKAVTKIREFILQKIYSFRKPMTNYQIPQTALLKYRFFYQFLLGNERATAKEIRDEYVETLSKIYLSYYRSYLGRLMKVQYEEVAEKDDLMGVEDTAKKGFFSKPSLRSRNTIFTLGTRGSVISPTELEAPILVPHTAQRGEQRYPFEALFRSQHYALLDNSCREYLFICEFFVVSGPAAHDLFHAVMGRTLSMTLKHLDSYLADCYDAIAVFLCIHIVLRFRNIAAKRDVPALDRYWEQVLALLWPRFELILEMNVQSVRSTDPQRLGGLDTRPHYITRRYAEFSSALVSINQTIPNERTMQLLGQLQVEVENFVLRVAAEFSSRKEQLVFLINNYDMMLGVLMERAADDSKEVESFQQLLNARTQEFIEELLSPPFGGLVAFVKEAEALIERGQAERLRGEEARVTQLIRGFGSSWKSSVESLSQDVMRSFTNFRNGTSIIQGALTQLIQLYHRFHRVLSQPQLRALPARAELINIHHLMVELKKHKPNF
UniProt P68366, sequence (P68366 whole entry, looked up): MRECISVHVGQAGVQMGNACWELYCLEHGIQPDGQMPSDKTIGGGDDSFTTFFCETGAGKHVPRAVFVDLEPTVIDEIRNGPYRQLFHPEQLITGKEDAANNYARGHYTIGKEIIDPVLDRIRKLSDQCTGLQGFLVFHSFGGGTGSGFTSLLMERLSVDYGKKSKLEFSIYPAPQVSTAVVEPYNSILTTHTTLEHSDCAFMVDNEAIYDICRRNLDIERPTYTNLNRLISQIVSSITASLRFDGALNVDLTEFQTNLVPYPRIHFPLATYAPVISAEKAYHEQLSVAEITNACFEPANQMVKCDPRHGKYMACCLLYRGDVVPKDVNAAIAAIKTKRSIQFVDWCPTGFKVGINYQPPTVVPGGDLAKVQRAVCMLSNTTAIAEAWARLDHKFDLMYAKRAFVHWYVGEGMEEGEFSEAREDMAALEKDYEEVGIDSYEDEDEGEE
UniProt Q96LJ8, sequence (Q96LJ8 whole entry, looked up): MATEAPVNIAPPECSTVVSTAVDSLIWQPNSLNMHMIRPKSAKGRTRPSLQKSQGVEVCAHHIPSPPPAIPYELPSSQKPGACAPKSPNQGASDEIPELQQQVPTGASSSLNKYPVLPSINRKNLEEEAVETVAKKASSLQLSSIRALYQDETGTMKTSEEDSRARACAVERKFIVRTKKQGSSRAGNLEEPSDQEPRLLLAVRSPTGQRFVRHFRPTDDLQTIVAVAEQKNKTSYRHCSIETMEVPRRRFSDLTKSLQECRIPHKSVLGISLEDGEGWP
UniProt Q96AJ9, sequence (Q96AJ9 whole entry, looked up): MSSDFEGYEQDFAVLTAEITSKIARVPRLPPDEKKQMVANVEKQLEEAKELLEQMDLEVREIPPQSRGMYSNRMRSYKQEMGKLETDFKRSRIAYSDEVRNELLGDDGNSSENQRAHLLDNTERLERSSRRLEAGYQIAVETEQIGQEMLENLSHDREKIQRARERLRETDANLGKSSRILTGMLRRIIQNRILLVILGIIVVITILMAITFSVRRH
UniProt P51809, sequence (P51809 whole entry, looked up): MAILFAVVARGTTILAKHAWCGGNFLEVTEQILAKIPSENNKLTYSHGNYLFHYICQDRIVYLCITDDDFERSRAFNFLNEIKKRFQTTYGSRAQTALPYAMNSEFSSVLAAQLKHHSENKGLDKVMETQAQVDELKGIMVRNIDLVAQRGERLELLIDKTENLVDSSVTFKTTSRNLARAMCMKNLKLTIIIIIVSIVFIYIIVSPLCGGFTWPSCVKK

log2 fold change, inactive:
TMEM8A (UniProt Q9HCN3) -0.033, UBAP2L isoform 1 (UniProt Q14157) 0.013, UBE4A isoform 2 (UniProt Q14139) -0.111, XPNPEP1 isoform 3 (UniProt Q9NQW7) -0.036, UTP14A (UniProt Q9BVJ6) 0.011, VAMP7 (UniProt P51809) -0.034, WDR4 (UniProt P57081) 0.009, TOP2A isoform 4 (UniProt P11388) -0.119, UBA1 (UniProt P22314) -0.089, WDHD1 (UniProt O75717) -0.005, WDR61 (UniProt Q9GZS3) -0.018, VTI1A (UniProt Q96AJ9) -0.006, VPS8 (UniProt Q8N3P4) -0.162, USO1 isoform 2 (UniProt O60763) -0.039, TSFM (UniProt P43897) 0.062, TMEM9 (UniProt Q9P0T7) -0.017, UBAP1 isoform 4 (UniProt Q9NZ09) -0.082, VPS50 (UniProt Q96JG6) -0.074, UNC119B (UniProt A6NIH7) 0.16, XPO6 (UniProt Q96QU8) -0.143, TUBA4A (UniProt P68366) -0.011, TRMT10C (UniProt Q7L0Y3) -0.043, TMEM120A (UniProt Q9BXJ8) -0.009, UBXN10 (UniProt Q96LJ8) -0.085, TNPO1 (UniProt Q92973) -0.037, UFL1 (UniProt O94874) -0.119, VTI1B (UniProt Q9UEU0) 0.013, VKORC1 (UniProt Q9BQB6) -0.008, VPS52 (UniProt Q8N1B4) -0.085, UBE3D (UniProt Q7Z6J8) 0.043, VPS33B (UniProt Q9H267) -0.056, USP48 isoform 8 (UniProt Q86UV5) -0.097, UBE2S (UniProt Q16763) -0.008, TMTC3 (UniProt Q6ZXV5) -0.036
